Laboratory results as given in ChEMBL document CHEMBL3988442, “University of Dundee, Small-Polar-MMV Screening Library” (2021).
Several values for one entry are separate records, joined by “and”; a condition that tells them apart may be missing. Equal values may be shown once. Among all 34,000 compounds or so, about 290 (0.85%) showed an effect of 50% or more. The list comes from a sample in which strong results are over-represented; it also holds similar structures and randomly drawn compounds.

Tested on: Plasmodium falciparum
Experiment: Plasmodium falciparum sporozoite viability assay
Assay type: functional, organism-based
Design: scale not given: in the data most compounds retested in dose-response had high values

SMILES | Percent Effect | Percent Effect (10 mM as filed; unlikely as a test dose)
Cc1cc(C)n(CC2CN(Cc3ccccn3)CCO2)n1 (stereo not given) | 1.241% | –
Cc1cccc(NC(=O)c2[nH]nc(C(C)C)c2Br)n1 | – | 102.6% and 98.53% and 104.2%
CNC(=O)Cc1ccc(NC(=O)NC(C)C(C)C)cc1 (stereo not given) | – | -4.587% and -4.397% and -12.09%
NC(=O)c1cc(C2CCCN(CCOCC3CC3)C2)n[nH]1 (stereo not given) | -0.5536% | –
CCN1CC[C@@]2(C(=O)N3CCOCC3)CCN(C(=O)C(C)C)CC[C@@H]12.O=C(O)C(F)(F)F | 20.75% | –
O=C(C1CC1)N1CCc2nc(C3CCN(C(=O)C4CC4)C3)nc(O)c2C1 (stereo not given) | 2.355% | –
CN(C)c1ccc(C(=O)N2CCCN(Cc3cnn(C)c3)CC2)nn1 | -1.596% | –
O=C(O)[C@@H]1CCN(C(=O)Cc2ccccn2)[C@@H]1c1ccc(F)cc1 | 2.558% | –
CN(C)CC(C)(O)CNC(=O)Nc1sc2ccccc2c1Cl (stereo not given) | – | 52.95% and 62.95% and 63.37%
Cc1cc(N2CCN(c3ccc(=O)[nH]n3)CC2)nc(-c2ccncc2)n1 | 8.684% | –
CC(=O)N(Cc1ncc(C)o1)C1CCN(Cc2csc(C)n2)C1 (stereo not given) | 8.537% | –
Cc1cnn(CC2CCCN2CC(=O)Nc2nc(C)cs2)c1 (stereo not given) | 7.289% | –
Cc1ccc(NC2CCN(C(=O)c3cnn(C(C)(C)C)c3)CC2)nn1 | -0.1023% | –
Cc1nnc2n1CCN(C(=O)c1cc(C)n(-c3cccnc3)c1C)C2 | – | -3.499% and -16.38% and -11.58%
Cc1cnn(CC2CCCN2C(=O)c2ccccc2-n2cccn2)c1 (stereo not given) | 9.109% | –
Cc1nc(C)n(CC2CCCN(CCOc3ccc(C#N)cc3)C2)n1 (stereo not given) | -0.23% | –
O=C(O)C(F)(F)F.O=C(O)C(F)(F)F.O=C1CC2(CCN(Cc3cccnc3)C2)CN1c1ccc2c(c1)OCO2 (stereo not given) | 12.41% | –
Cc1nc(Nc2nccs2)cc(C2CCCN2)n1.Cl (stereo not given) | -7.871% | –
Cc1ccc(S(=O)(=O)NC(=O)c2c(C)noc2C(C)C)cc1C | -15.45% | –
CNCC(=O)N[C@H]1CN(c2nc(C)c3c(n2)CCCC3)C[C@@H]1C1CC1 | – | 74.85% and 85.09%
Cc1cccc2sc(NC(=O)CN3CCC(C)CC3)nc12 | – | 5.902% and -3.165%
CC(C)N1CCN(C)CC(Cc2cc(N(C)C)ncn2)C1 (stereo not given) | 2.091% | –
CO[C@H]1C[C@@H](O)C12CCN(C(=O)NCc1ccco1)CC2 | 8.391% | –
CCC1CCCCN1C(=O)c1ccnc(N(C)C)c1 (stereo not given) | 0.6463% | –
NC(=O)c1cn[nH]c1C1CCCN1C(=O)c1ccccc1 (stereo not given) | -3.133% | –
